From PubChem BioAssay (NCATS)
Results filed as inconclusive are left out. A number with no mark means an inactive call. Calls come from the whole dose curve; as a rule, active = well fitted activation curve with a large enough effect; inconclusive = small, poorly fitted or top-dose-only effect, or effect the other way; inactive = flat fitted curve, though single readings scatter.

assay: Cellular Toxicity (caspase-3) NIH 3T3 (AID 666); settings: NIH 3T3 caspase-3 activation, apoptosis/toxicity; series mostly up to 92.2 µM; caspase-3 activation: at the top concentration;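 note: caspase signal read after 16 h compound exposure; 0% = DMSO basal and 100% = 100 µM tamoxifen stimulation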
Description: NIH Chemical Genomics Center [NCGC]
NIH Molecular Libraries Screening Centers Network [MLSCN]
National Institutes of Environmental Health Sciences [NIEHS]
National Toxicology Program [NTP]
We have developed a 1536-well cell-based assay for quantitative high throughput screening (qHTS) against a number of cell lines to determine in vitro caspase 3/7 of small molecules. This particular assay uses the NIH 3T3 cell line which is derived from mouse fibroblasts.
NCGC Assay Protocol Summary:
The Caspase-Glo 3/7 assay (Promega) is a homogeneous method to measure caspase-3 and caspase-7 activities in cultured cells. The quantitation of caspase 3/7 activity is based on the cleavage of a peptide-aminoluciferin substrate. After caspase cleaves the substrate the free aminoluciferin is liberated and serves as the substrate of luciferase, which generates the light. The luminescent signal is proportional to amount of caspase 3/7 activity present.
Using the Caspase-Glo 3/7 assay, the amount of caspase 3/7 activity was measured in the NIH 3T3 cell line with complete culture medium following compound treatment for 16 hours. The assay was performed in opaque white 1536-well plates. In the screen, tamoxifen and doxorubicin were used as positive controls. Library compounds were measured for their ability to cause the activation of caspase 3/7 in the cell line, as reflected by an increase in luminescence signal, in a concentration-dependent manner. Data were normalized to the controls for basal activity (DMSO only) and 100% stimulation (100 uM tamoxifen). AC50 values were determined from concentration-response data modeled with the standard Hill equation.
qHTS protocol for caspase 3/7 assay in NIH 3T3 cells
[Step] [Parameter] [Value] [Description]
1. Reagent; 5 uL; 1000 NIH 3T3 cells/well
2. Time; 5 hr; 37 °C incubation
4. Controls; 23 nL; Tamoxifen 0.23 uM to 100 uM & Doxorubicin 7.0 pM to 100 uM
5. Time; 16 hr; 37 °C incubation
6. Reagent; 5 uL; Caspase-Glo 3/7 reagent
7. Time; 20 min; Room Temperature
8. Detection; Luminescence; Viewlux plate reader
Keywords: caspase 3/7, apoptosis, NIH 3T3 cell line, luminescence, NTPHTS, NTPHTS_NCGC, NIEHS, EPA, DSSTox, MLSMR, MLSCN, NIH Roadmap, qHTS, NCGC

SMILES | caspase-3 activation
CC(C)OS(C)(=O)=O | -2.11%
COC(C)(C)C | 0.433%
C/C=C/CC#N | 0.88%
N#CCCC#N | -2.89%
Clc1ccc(C(Cl)(Cl)Cl)cc1Cl | -0.813%
Cl/C=C/CCl | 1.22%
COc1cc(-c2ccc(N)c(OC)c2)ccc1N | -6.11%
N#C/C(N)=C(/N)C#N | 5.1%
CCCCCc1cc(O)cc(O)c1 | 2.27%
Oc1c(Cl)cccc1Cl | -0.0821%
Nc1ccc2ccccc2c1 | 1.6%
BrCC(Br)(Br)Br | 5.64%
ClP(Cl)(Cl)(Cl)Cl | -0.379%
c1ccoc1 | -3.45%
CN(C)c1ccc(N(C)C)cc1 | -7.64%
CN(C)C(=O)Cl | -1.72%
Clc1ccccc1 | 0.726%
C=CCOCC1CO1 (stereo not given) | 2.38%
C=CCCl | -1.26%
C=CC=O | -0.601%

SMILES | caspase-3 activation
NC1CCC(CC2CCC(N)CC2)CC1 (stereo not given) | -1.46%
Cc1ccc(N)cc1Cl | -4.03%
Cc1ccc([N+](=O)[O-])cc1 | -2.12%
Clc1ccc(C(Cl)(Cl)Cl)c(Cl)c1 | 0.626%
CC(C)CON=O | 3.64%
O=[N+]([O-])c1ccc(Cl)c(Cl)c1Cl | 16.1%
C=CCO | 2.16%
O=C(O)c1cc(Cl)ccc1Cl | 0.967%
C=COC(C)=O | 3.97%
Oc1cc(Cl)c(Cl)c(Cl)c1Cl | -6.28%
CN(C)N=O | -0.49%
CCCN(CCC)c1c([N+](=O)[O-])cc(C(F)(F)F)cc1[N+](=O)[O-] | 3.03%
O=[N+]([O-])c1ccccc1-c1ccccc1 | 2.18%
O=C(Cl)c1ccccc1F | -4.32%
Cc1ccc(N)c(C)c1 | -0.284%
CC[N+](=O)[O-] | 0.495%
COC(=O)Nc1cccc(OC(=O)Nc2cccc(C)c2)c1 | -5.43%
Oc1cc(Cl)c(Cl)c(Cl)c1 | 2.67%
Nc1c(Br)cc([N+](=O)[O-])cc1[N+](=O)[O-] | -3.55%
CC(C)(C)OOC(=O)c1ccccc1 | 3.33%
